Assay outcomes (PubChem)
Most compounds without a hit are left out; they make up all but 11% or so of the library.
FLuc inh – firefly luciferase inhibition | P08659 | purified firefly luciferase, luminescence, 8 min | Potency, µM (highest dose often 57.1 µM), for the others: top-dose activity change, negative = inhibition, most hits filed as inhibitors | actives 2.2% (n = 72,000) | AID 411; further: nearly all actives have a fitted effect of over 40% in size
Target sequence (P08659 whole entry, looked up): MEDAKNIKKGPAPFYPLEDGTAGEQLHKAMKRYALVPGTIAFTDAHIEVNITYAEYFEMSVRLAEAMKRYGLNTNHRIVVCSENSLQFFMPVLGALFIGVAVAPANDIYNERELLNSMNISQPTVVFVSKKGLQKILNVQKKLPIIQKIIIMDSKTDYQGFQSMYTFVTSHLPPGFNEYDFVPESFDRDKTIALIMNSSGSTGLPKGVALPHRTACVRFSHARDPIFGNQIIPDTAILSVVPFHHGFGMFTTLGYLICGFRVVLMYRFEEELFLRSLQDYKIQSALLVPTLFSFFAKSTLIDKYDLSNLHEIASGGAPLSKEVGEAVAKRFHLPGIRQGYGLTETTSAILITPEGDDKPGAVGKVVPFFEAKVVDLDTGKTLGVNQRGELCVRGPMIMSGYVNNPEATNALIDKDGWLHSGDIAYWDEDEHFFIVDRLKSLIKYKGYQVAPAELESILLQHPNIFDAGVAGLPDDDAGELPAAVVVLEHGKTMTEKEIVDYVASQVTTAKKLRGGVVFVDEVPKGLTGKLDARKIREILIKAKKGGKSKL
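Firefly luciferase (PKLight detection mix) with 10 uM ATP in pH 7.2 imidazole buffer (KCl, MgCl2, Tween 20, BSA). Compounds tested across a concentration series (qHTS). Luminescence read after 8 min at ambient temperature.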
HSD17B inhib – inhibitors of human HSD17B10 dehydrogenase | Q99714 | recombinant HSD17B10, NADH fluorescence kinetic | Potency, µM (titrated, usually from 57.1 µM), without a hit: at the top dose activity change, negative = inhibition, most hits filed as inhibitors | actives 7.6% (n = 75,000) | AID 893;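 further: the protocol describes HADH2 (HSD17B10) and not the HSD17B4 of the title; nearly all actives have a fitted effect of over 70% in size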
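Activity followed as NADH fluorescence increase (ex 360, em 450 nm) every 30 seconds for 4 min, using final 90 uM beta-hydroxybutyryl CoA and 1 mM NAD+. Recombinant His-tagged enzyme, 20 nM, pH 9.0 Tris buffer, 15 min compound preincubation.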
PK Bst – alters activity of Bacillus stearothermophilus pyruvate kinase; purified pyruvate kinase, luminescence ATP production; ribose 5-phosphate activator present at AC10; Potency, µM; actives 1.2% (n = 51,000); AID 361; in the data active means potency below about 11 µM; inconclusive means mostly about 12 µM to 25 µM;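 the screen sought inhibitors and activators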;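 further: scaled between full activation by ribose 5 phosphate and full inhibition by luteolin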
HADH2 inh – blocks human hydroxyacyl-CoA dehydrogenase type II; Potency, µM (series often up to 57.1 µM), without a hit: at the top dose activity change, negative = inhibition, actives largely listed as inhibitors; recombinant HADH2, NADH fluorescence, beta-hydroxybutyryl-CoA; actives 3.4% (n = 73,000); AID 886; further: nearly all actives have a fitted effect of over 60% in size
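Read-out: 360 nm excitation, 450 nm emission, kinetic over 4 min. Conditions: His-tagged human HADH2 20 nM, pH 9.0 Tris with Tween-20, 1 mM NAD+, 90 uM beta-hydroxybutyryl-CoA.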
ERK AVP inh – inhibitors of vasopressin-stimulated ERK signaling pathway; HEK293-V1b, vasopressin-stimulated pERK AlphaScreen; Potency, µM (highest dose often 57.5 µM), without a hit: at the top dose activity, negative = inhibition, most hits filed as inhibitors; actives 0.99% (n = 72,000); AID 995; further: nearly all actives have a fitted effect of over 55% in size
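qHTS, compounds titrated on V1b-expressing HEK293 cells. Preincubation 30 min at 37C, vasopressin 25 nM for 5 min, lysis 10 min, bead incubation 5 hr at room temperature.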
ALOX15 inhib – 15-hLO (ALOX15) enzyme inhibition. actives 1.4% (n = 74,000). purified 15hLO-1, xylenol orange hydroperoxide absorbance. P16050. Potency, µM (series often up to 57.1 µM), for inactives: top-dose activity change, negative = inhibition, usual class: inhibitors; further: nearly all actives have a fitted effect of over 55% in size
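Purified human 15hLO-1 (40 nM final) in 25 mM Hepes pH 7.5, 0.01% Triton X-100 was preincubated with compound 15 min at room temperature, then reacted 6 min with 50 uM arachidonic acid; hydroperoxide detected by Fe-XO, 573/405 nm absorbance ratio.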
* hit, by the source's call; i = inactive; ? = inconclusive; . = no result given; [ ] = remark or other dose. Unless noted, the call rests on the fitted dose curve; in most records, active means well fitted curve in the direction sought with a large enough effect; inconclusive means small, poorly fitted or top-dose-only effect, or another doubt; inactive means no such curve, though single readings can be large; an effect the other way counts as inactive or inconclusive. Unless noted, on the % scale 0 is the no-effect control and ±100 the full control effect; potency means the concentration at half of the fitted maximal effect.

SMILES	FLuc inh	HSD17B inhib	PK Bst	HADH2 inh	ERK AVP inh	ALOX15 inhib
COCCN1Cc2cccc(C(=O)Nc3c(C)cc(C)cc3C)c2C1=O	2%	14%	>57	1%	22%	13%
O=c1c(-c2ccccc2)coc2cc(O)cc(O)c12	.	2µM*	.	.	-13%	3.2µM*
CN1/C(=C/C=N/n2cnnc2)C(C)(C)c2ccccc21	0%	?	>57	7%	?	25µM*
CN(CCOc1ccc(Cl)cc1)c1ccc(S(=O)(=O)N2CCCCC2)cn1	-2%	32µM*	>57	-17%	-6%	-1%
CCCCC[C@@H](O)[C@@H]1C(=O)O[C@@H](C)[C@@H](O)\C=C/C=C\C=C/C=C\C=C(\C)[C@H](O)C[C@H](O)C[C@H](O)C[C@H](O)C[C@H](O)C[C@H](O)C[C@@H]1O	2%[11.4 µM]	.	.	-3%[11.4 µM]	.	.
CCOc1ccc2oc(-c3ccccc3)c(C(=O)O)c2c1	0%	32µM*	>57	25µM*	-16%	4%
C[N+](C)([O-])CCC=C1c2ccccc2CCc2ccccc21	6%[11.4 µM]	8%[11.4 µM]	.	2%[11.4 µM]	8%[11.5 µM]	3%[11.4 µM]
O=C(c1cc2c(s1)-c1ccccc1OC2)N1CCCC1	13µM*	25µM*	.	-7%	1%	2%
CN(Cc1ccco1)c1cc(-c2ccccc2Cl)ncn1	1%[2.29 µM]	-26%	.	13%	-3%	-6%
CCN1CCC2(CC1)C(C#N)=C(N)Oc1c2sc2nc(C)cc(C)c12	-2%	62%	.	?	?	25µM*
COc1cc2c(cc1OC)-c1nnnn1C(C)(C)C2	-2%	-4%	>57	6%	-24%	4%
CNc1ncnc2c1ncn2[C@@H]1O[C@@H](CO)[C@H](O)[C@@H]1O	-4%	8%	.	-18%	29%	5%
COCCn1c(=O)c(-c2ccccc2)nc2cnc(N3CCNCC3)nc21	0%[11.4 µM]	32µM*	.	?	26%	6%
CC(C)(C)NC(=O)[C@@H]1C[C@H]2CCCC[C@@H]2CN1C[C@H](O)[C@H](Cc1ccccc1)NC(=O)[C@@H](CC(N)=O)NC(=O)c1ccc2ccccc2n1	4%[25.5 µM]	4%[25.6 µM]	.	7%[25.6 µM]	-4%[25.7 µM]	-3%[25.6 µM]
O=C(c1ccncc1)N1CCC2(CC1)CN(c1ncccn1)C2	-1%[11.4 µM]	?	.	3%	7%	-4%
O=C(c1cc2nc(-c3ccccc3)cc(C(F)(F)F)n2n1)N1CCCC1	1%	4%	>57	19%	0%	2%
COc1ccc(F)cc1CN1CCN(c2cc(C)nc3c4c(C)cc(C)nc4nn23)CC1	3%	3.2µM*	>57	32µM*	9%	-14%
CN(C(=O)C1CCOC1)c1nnc(-c2ccccn2)s1 (configuration not stated)	-8%	i	>57	336%	-14%	7%
c1ccc2c(-c3nc(-c4ccncc4)no3)cccc2c1	-18%	?	>11	-8%	?	-12%
N#Cc1cccc(-c2nc(Nc3ccccc3)c3ccccc3n2)c1	0%[2.29 µM]	?	.	-4%	-24%	-14%
COc1ccc(-c2cn3cccnc3n2)cc1NC(=O)CC(C)C	-2%	25µM*	>57	-24%	16%	14%
CO[C@H]1COC(=O)[C@@H](CCSC)NC(=O)C/C=C\[C@@H](C)COC(=O)[C@@H](OCc2ccccc2)/C=C\[C@@H]1C	1%[11.4 µM]	0%[11.4 µM]	.	11%[11.4 µM]	16%[11.5 µM]	0%[11.4 µM]
COc1ccc(-c2nc3cnccn3c2Nc2ccc3c(c2)OCO3)cc1	-15%	-5%	.	10%	.	-10%
Cc1cc(C(=O)Nc2sc(C)c(-c3ccc(F)cc3)c2C(N)=O)no1	7.9µM*	?	>57	?	8%	-4%
COc1ccc(CNc2oc(C)nc2C#N)cc1	3%	9%	.	1%	-27%	7%
COCCNc1ncnc2ccc(-c3ccoc3)cc12	0%[2.29 µM]	32µM*	.	?	8%	-12%
COCCN(CCOC)c1nc(C)nc2c1nc(-c1ccccc1)n2CCN1CCOCC1	.	.	.	20%	-21%	4%
COc1ncc2nc(-c3cccs3)c(=O)n(Cc3cccs3)c2n1	0%[11.4 µM]	25µM*	.	-3%	-2%	-3%
O=C(O)c1ccc(CNc2ccccc2C(=O)O)cc1	0%	32µM*	>57	?	-21%	-16%
